Records with an inconclusive call do not appear. A structure can be active in one record and inactive in another. The source made the active and inactive calls. The calls were made as follows, unless noted: active = hit-call score of the fitted dose curve at least 0.9, where 1 is the maximum; inconclusive = response in the unintended direction; inactive = score below 0.9.
Columns and labels:
[1] = target: Estrogen receptor (Homo sapiens) (UniProt P03372); experiment: OT_ERa_GFPERaERE_0480: Odyssey Thera (OT) 8-hour HeLa Transcription Induction Assay for Estrogen Receptor (AID 2283381; active = hit-call score of the fitted dose curve at least 0.9, where 1 is the maximum; inactive = score below 0.9)
Estrogen receptor (Homo sapiens), sequence (P03372 whole entry, looked up): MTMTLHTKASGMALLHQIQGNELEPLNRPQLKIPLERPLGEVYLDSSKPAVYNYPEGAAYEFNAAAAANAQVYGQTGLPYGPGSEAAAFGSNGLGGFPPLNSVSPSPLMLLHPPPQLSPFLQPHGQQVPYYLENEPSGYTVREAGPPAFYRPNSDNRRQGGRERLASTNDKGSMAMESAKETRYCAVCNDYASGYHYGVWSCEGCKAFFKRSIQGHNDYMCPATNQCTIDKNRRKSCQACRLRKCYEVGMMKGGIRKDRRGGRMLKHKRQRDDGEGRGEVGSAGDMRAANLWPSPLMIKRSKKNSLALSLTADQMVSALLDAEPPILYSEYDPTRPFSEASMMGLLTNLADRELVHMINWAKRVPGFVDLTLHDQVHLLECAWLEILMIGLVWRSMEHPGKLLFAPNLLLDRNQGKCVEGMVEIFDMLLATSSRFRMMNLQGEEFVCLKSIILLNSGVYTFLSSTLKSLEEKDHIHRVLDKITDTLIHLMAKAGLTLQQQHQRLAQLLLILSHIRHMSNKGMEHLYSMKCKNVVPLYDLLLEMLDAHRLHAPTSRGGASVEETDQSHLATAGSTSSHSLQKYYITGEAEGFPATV
Procedure, shortened: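 Human cervical HeLa cells were treated for 8 hours, after which ERE-driven GFP induction was measured by fluorescence microscopy; increases over DMSO baseline defined activity.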

[2] = target: Estrogen receptor (Homo sapiens) (UniProt P03372); experiment: OT_ERa_GFPERaERE_0120: Odyssey Thera (OT) 2-hour HeLa Transcription Induction Assay for Estrogen Receptor (AID 2283382)
Procedure, shortened: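 Cells (human cervical HeLa) receive compound, incubate 2 hours, then are imaged for fluorescent reporter induction. Images are quantified by high content analysis, and activity is fitted as gain of signal against DMSO.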

[3] = target: Bile acid receptor (Homo sapiens) (UniProt Q96RI1); experiment: OT_FXR_FXRSRC1_0480: Odyssey Thera (OT) 8-hour HEK293T Protein-Complementation Assay for Farnesoid X receptor/SRC-1 Co-activator (AID 2283383)
Bile acid receptor (Homo sapiens), sequence (Q96RI1 whole entry, looked up): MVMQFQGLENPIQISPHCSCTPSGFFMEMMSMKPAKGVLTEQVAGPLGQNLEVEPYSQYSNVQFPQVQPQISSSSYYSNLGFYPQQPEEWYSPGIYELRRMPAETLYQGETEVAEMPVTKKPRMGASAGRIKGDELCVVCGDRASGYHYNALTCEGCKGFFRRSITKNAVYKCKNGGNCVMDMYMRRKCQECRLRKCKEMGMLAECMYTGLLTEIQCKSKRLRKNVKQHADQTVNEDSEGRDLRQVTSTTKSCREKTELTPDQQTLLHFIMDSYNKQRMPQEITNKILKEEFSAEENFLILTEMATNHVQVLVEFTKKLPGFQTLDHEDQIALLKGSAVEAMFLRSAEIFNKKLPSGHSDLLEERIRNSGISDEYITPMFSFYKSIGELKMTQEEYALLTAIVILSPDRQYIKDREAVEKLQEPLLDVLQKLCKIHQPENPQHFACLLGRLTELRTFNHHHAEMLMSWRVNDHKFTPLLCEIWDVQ
Procedure, shortened: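 PCA, HEK293T, 8 h compound exposure; FXR–SRC-1 binding reconstitutes split reporter; fluorescence intensity; positive-direction fit vs DMSO.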

[4] = target: Retinoic acid receptor RXR-alpha (Homo sapiens) (UniProt P19793); experiment: OT_NURR1_NURR1RXRa_0480: Odyssey Thera (OT) 8-hour HEK293T Protein Complementation Assay for Nurr1/retinoid X receptor (RXR) (AID 2283385)
Retinoic acid receptor RXR-alpha (Homo sapiens), sequence (P19793 whole entry, looked up, the tested form may be a part): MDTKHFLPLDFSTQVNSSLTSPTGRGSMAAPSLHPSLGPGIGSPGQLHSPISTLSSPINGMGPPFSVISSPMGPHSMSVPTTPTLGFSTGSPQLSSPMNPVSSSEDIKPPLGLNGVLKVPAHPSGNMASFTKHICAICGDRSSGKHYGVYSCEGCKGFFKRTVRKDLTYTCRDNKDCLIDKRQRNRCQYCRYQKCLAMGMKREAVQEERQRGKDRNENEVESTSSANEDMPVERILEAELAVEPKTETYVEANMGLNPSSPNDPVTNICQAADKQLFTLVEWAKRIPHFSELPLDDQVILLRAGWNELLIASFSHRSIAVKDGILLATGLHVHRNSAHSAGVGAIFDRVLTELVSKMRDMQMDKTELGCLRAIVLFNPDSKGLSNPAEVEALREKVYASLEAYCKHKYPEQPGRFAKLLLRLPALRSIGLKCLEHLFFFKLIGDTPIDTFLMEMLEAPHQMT
Procedure, shortened: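 Interaction of bait and prey reconstitutes a functional reporter, whose fluorescence was measured in HEK293T cells dosed with compound for 8 hours. Signal gain relative to DMSO defined the single endpoint.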

[5] = target: Retinoic acid receptor RXR-alpha (Homo sapiens) (UniProt P19793); experiment: OT_NURR1_NURR1RXRa_1440: Odyssey Thera (OT) 24-hour HEK293T Protein Complementation Assay for Nurr1/retinoid X receptor (RXR) (AID 2283386)
Procedure, shortened: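 Steps: fragment-tagged Nurr1 and RXRα expressed in HEK293T; compounds added; after 24 h, complemented reporter quantified by fluorescence intensity; signal increase over DMSO fitted as the single endpoint.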

[6] = target: Peroxisome proliferator-activated receptor gamma (Homo sapiens) (UniProt P37231); experiment: OT_PPARg_PPARgSRC1_1440: Odyssey Thera (OT) 24-hour Protein-Complementation Assay for Peroxisome Proliferator-activated Receptor Gamma/ SRC-1 Co-activator (AID 2283388)
Peroxisome proliferator-activated receptor gamma (Homo sapiens), sequence (P37231 whole entry, looked up, the tested form may be a part): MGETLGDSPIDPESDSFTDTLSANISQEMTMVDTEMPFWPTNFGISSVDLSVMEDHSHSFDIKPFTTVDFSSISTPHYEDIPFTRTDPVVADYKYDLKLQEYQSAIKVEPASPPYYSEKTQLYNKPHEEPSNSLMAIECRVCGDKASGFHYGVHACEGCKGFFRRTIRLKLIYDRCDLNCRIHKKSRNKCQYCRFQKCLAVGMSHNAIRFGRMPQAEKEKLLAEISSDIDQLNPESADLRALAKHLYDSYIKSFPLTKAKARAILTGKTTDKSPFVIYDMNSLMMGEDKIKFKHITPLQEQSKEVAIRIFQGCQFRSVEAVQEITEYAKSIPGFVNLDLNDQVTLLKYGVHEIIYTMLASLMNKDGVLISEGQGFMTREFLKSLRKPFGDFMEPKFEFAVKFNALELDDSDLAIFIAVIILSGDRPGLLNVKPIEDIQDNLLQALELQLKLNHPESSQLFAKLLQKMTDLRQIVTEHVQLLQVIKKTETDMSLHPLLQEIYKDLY
Procedure, shortened: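 HEK293T transiently transfected with PPARg/SRC-1 split-Venus YFP fusions 48 h before dosing, then treated 24 h at 37C. Fixed cells imaged; nuclear/cytoplasmic 488 nm fluorescence ratio, gain of signal versus DMSO.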

[7] = read-out: Tumor necrosis factor receptor superfamily member 6 (Homo sapiens) (UniProt P25445); experiment: LTEA_HepaRG_FAS: Life Technologies and Expression Analysis (LTEA) Assay for Fas cell surface death receptor (FAS) using HepaRG (AID 2283447; active = hit-call score of the fitted dose curve at least 0.9, where 1 is the maximum; inactive = score below 0.9); conditions: mRNA level, 48 h; actives raise or lower the signal
Procedure, shortened: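 Differentiated HepaRG cells in serum-free induction medium were exposed 48 h to 8 half-log concentrations up to 100 uM in 0.5% DMSO, in duplicate. FAS mRNA was measured by qRT-PCR normalised to ACTB, GAPDH and POLR2A; bidirectional fit versus DMSO.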

[8] = read-out: Fatty acid synthase (Homo sapiens) (UniProt P49327); experiment: LTEA_HepaRG_FASN: Life Technologies and Expression Analysis (LTEA) Assay for Fatty Acid Synthase (FASN) using HepaRG (AID 2283448; active = hit-call score of the fitted dose curve at least 0.9, where 1 is the maximum; inactive = score below 0.9); conditions: mRNA level, 48 h; actives raise or lower the signal
Procedure, shortened: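 Cells were plated, cultured 48 h, switched to serum-free induction medium, then dosed in duplicate (max 100 uM, half-log dilutions, 0.5% DMSO) for 48 h. RNA was then isolated and FASN quantified by qRT-PCR.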

[9] = read-out: Cyclin D2 (CCND2), CCND2 (gene 894); experiment: LTEA_HepaRG_CCND2: Life Technologies and Expression Analysis (LTEA) Assay for Cyclin D2 (CCND2) using HepaRG (AID 2283449; active = hit-call score of the fitted dose curve at least 0.9, where 1 is the maximum; inactive = score below 0.9;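 also: CCND2 transcript measured by TaqMan qRT-PCR and normalised to three housekeeping genes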); conditions: mRNA level, 48 h; actives raise or lower the signal
Procedure, shortened: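 HepaRG, 48 h dosing, 8-pt half-log curve from 100 uM, 0.5% DMSO; duplicate wells. Readout: CCND2 transcript by microfluidic qRT-PCR, housekeeping-normalised; bidirectional fit vs DMSO baseline.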

[10] = target: Peroxisome proliferator-activated receptor gamma (Homo sapiens) (UniProt P37231); experiment: OT_PPARg_PPARgSRC1_0480: Odyssey Thera (OT) 8-hour Protein-Complementation Assay for Peroxisome Proliferator-activated Receptor Gamma / SRC-1 Co-activator (AID 2283387)
Procedure, shortened: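 HEK293T transiently transfected with PPARg and SRC-1 fused to Venus YFP fragments, compounds 8 h at 37C. Fixed, Draq5-stained cells imaged; nuclear/cytoplasmic 488 nm fluorescence ratio over at least 350 cells per image; gain fitted versus DMSO.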

[11] = CEETOX_H295R_11DCORT: CeeTox H295R High-throughput Steroidogenesis Assay for 11-Deoxycortisol (11DCORT) (AID 2283432; active = hit-call score of the fitted dose curve at least 0.9, where 1 is the maximum; inactive = score below 0.9;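 as to AC50: 11-deoxycortisol secreted into the medium measured by LC-MS/MS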); conditions: actives raise or lower the signal
Procedure, shortened: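 H295R cells prestimulated 48 h with 10 uM forskolin, then exposed 48 h to chemical in 0.1% DMSO. 11-Deoxycortisol in medium quantified by HPLC-MS/MS after MTBE extraction; bidirectional fit versus DMSO. MTT viability read in same wells.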

[12] = CEETOX_H295R_OHPREG: CeeTox H295R High-throughput Steroidogenesis Assay for OH-Pregnenolone (OHPREG) (AID 2283434; active = hit-call score of the fitted dose curve at least 0.9, where 1 is the maximum; inactive = score below 0.9); conditions: actives raise or lower the signal
Procedure, shortened: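 H295R, 10 uM forskolin pre-stim 48 h; test chemical 48 h, 0.1% DMSO final. MTBE extraction, reverse-phase C18 HPLC-ESI+ MS/MS of medium. Gain/loss vs DMSO; viability by MTT in same wells.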

[13] = CEETOX_H295R_OHPROG: CeeTox H295R High-throughput Steroidogenesis Assay for OH-Progesterone (OHPROG) (AID 2283435; active = hit-call score of the fitted dose curve at least 0.9, where 1 is the maximum; inactive = score below 0.9;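 as to AC50: human adrenal H295R cells primed 48 h with 10 µM forskolin; 17alpha-hydroxyprogesterone secreted into medium measured by HPLC-MS/MS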); conditions: actives raise or lower the signal
Procedure, shortened: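 Steps: seed H295R cells and adhere overnight; stimulate with 10 uM forskolin for 48 h; replace with chemical-containing medium (0.1% DMSO) for 48 h; extract medium with MTBE; quantify 17alpha-hydroxyprogesterone by reverse-phase C18 HPLC-MS/MS against a 7-point curve.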

[14] = CEETOX_H295R_CORTIC: CeeTox H295R High-throughput Steroidogenesis Assay for Corticosterone (CORTIC) (AID 2283437; active = hit-call score of the fitted dose curve at least 0.9, where 1 is the maximum; inactive = score below 0.9;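 also: corticosterone secreted into medium quantified by mass spectrometry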;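 as to AC50: human H295R adrenal cells prestimulated with forskolin before chemical exposure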); conditions: actives raise or lower the signal
Procedure, shortened: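 48 h forskolin (10 uM) prestim, then 48 h chemical exposure, final DMSO 0.1%. Readout: corticosterone in medium by LC-MS/MS after MTBE extraction. Gain/loss fit vs DMSO; MTT viability in same wells.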

[15] = CEETOX_H295R_CORTISOL: CeeTox H295R High-throughput Steroidogenesis Assay for Cortisol (AID 2283438; active = hit-call score of the fitted dose curve at least 0.9, where 1 is the maximum; inactive = score below 0.9); conditions: actives raise or lower the signal
Procedure, shortened: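 Cortisol synthesis by H295R cells is measured 48 h after chemical dosing, following a 48 h stimulation with 10 uM forskolin. Hormone is extracted and quantified by HPLC-MS/MS, and activity is fitted bidirectionally against the DMSO control.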

[16] = CEETOX_H295R_DOC: CeeTox H295R High-throughput Steroidogenesis Assay for DOC (AID 2283439; active = hit-call score of the fitted dose curve at least 0.9, where 1 is the maximum; inactive = score below 0.9); conditions: actives raise or lower the signal
Procedure, shortened: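 Steps: seed H295R, adhere overnight; 10 uM forskolin 48 h; replace with chemical medium (0.1% DMSO) 48 h; collect medium, MTBE extraction, HPLC-MS/MS for DOC. Viability then checked by MTT; cytotoxic chemicals diluted until viability ≥70%.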

[17] = CEETOX_H295R_ESTRADIOL: CeeTox H295R High-throughput Steroidogenesis Assay for Estradiol (AID 2283440; active = hit-call score of the fitted dose curve at least 0.9, where 1 is the maximum; inactive = score below 0.9;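 also: estradiol secreted into medium quantified by LC-MS/MS after dansyl derivatisation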); conditions: actives raise or lower the signal
Procedure, shortened: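 H295R cells pre-stimulated 48 h with 10 uM forskolin, then exposed 48 h to chemical in 0.1% DMSO. Medium estradiol quantified by MTBE extraction, dansyl derivatisation and HPLC-MS/MS; bidirectional fit versus DMSO; MTT viability required >/=70%.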

[18] = CEETOX_H295R_ESTRONE: CeeTox H295R High-throughput Steroidogenesis Assay for Estrone (AID 2283441; active = hit-call score of the fitted dose curve at least 0.9, where 1 is the maximum; inactive = score below 0.9;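 as to AC50: human adrenal H295R cells prestimulated with forskolin for two days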); conditions: actives raise or lower the signal
Procedure, shortened: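 Estrone secreted into medium quantified by LC-MS/MS after dansyl chloride derivatization, following 48 h chemical exposure (0.1% DMSO final) of forskolin-prestimulated (10 uM, 48 h) H295R cells; gain or loss fitted against DMSO; MTT viability in same wells.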

[19] = CEETOX_H295R_PROG: CeeTox H295R High-throughput Steroidogenesis Assay for Progesterone (PROG) (AID 2283442; active = hit-call score of the fitted dose curve at least 0.9, where 1 is the maximum; inactive = score below 0.9;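 as to AC50: human H295R adrenal cells primed with 10 µM forskolin before dosing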); conditions: actives raise or lower the signal
Procedure, shortened: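 H295R adrenal cells prestimulated 48 h with 10 uM forskolin, then exposed 48 h to test chemical in 0.1% DMSO. Progesterone in medium quantified by HPLC-MS/MS after MTBE extraction; viability checked by MTT in same wells.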

Fatty acid synthase (Homo sapiens), sequence (P49327 whole entry, looked up): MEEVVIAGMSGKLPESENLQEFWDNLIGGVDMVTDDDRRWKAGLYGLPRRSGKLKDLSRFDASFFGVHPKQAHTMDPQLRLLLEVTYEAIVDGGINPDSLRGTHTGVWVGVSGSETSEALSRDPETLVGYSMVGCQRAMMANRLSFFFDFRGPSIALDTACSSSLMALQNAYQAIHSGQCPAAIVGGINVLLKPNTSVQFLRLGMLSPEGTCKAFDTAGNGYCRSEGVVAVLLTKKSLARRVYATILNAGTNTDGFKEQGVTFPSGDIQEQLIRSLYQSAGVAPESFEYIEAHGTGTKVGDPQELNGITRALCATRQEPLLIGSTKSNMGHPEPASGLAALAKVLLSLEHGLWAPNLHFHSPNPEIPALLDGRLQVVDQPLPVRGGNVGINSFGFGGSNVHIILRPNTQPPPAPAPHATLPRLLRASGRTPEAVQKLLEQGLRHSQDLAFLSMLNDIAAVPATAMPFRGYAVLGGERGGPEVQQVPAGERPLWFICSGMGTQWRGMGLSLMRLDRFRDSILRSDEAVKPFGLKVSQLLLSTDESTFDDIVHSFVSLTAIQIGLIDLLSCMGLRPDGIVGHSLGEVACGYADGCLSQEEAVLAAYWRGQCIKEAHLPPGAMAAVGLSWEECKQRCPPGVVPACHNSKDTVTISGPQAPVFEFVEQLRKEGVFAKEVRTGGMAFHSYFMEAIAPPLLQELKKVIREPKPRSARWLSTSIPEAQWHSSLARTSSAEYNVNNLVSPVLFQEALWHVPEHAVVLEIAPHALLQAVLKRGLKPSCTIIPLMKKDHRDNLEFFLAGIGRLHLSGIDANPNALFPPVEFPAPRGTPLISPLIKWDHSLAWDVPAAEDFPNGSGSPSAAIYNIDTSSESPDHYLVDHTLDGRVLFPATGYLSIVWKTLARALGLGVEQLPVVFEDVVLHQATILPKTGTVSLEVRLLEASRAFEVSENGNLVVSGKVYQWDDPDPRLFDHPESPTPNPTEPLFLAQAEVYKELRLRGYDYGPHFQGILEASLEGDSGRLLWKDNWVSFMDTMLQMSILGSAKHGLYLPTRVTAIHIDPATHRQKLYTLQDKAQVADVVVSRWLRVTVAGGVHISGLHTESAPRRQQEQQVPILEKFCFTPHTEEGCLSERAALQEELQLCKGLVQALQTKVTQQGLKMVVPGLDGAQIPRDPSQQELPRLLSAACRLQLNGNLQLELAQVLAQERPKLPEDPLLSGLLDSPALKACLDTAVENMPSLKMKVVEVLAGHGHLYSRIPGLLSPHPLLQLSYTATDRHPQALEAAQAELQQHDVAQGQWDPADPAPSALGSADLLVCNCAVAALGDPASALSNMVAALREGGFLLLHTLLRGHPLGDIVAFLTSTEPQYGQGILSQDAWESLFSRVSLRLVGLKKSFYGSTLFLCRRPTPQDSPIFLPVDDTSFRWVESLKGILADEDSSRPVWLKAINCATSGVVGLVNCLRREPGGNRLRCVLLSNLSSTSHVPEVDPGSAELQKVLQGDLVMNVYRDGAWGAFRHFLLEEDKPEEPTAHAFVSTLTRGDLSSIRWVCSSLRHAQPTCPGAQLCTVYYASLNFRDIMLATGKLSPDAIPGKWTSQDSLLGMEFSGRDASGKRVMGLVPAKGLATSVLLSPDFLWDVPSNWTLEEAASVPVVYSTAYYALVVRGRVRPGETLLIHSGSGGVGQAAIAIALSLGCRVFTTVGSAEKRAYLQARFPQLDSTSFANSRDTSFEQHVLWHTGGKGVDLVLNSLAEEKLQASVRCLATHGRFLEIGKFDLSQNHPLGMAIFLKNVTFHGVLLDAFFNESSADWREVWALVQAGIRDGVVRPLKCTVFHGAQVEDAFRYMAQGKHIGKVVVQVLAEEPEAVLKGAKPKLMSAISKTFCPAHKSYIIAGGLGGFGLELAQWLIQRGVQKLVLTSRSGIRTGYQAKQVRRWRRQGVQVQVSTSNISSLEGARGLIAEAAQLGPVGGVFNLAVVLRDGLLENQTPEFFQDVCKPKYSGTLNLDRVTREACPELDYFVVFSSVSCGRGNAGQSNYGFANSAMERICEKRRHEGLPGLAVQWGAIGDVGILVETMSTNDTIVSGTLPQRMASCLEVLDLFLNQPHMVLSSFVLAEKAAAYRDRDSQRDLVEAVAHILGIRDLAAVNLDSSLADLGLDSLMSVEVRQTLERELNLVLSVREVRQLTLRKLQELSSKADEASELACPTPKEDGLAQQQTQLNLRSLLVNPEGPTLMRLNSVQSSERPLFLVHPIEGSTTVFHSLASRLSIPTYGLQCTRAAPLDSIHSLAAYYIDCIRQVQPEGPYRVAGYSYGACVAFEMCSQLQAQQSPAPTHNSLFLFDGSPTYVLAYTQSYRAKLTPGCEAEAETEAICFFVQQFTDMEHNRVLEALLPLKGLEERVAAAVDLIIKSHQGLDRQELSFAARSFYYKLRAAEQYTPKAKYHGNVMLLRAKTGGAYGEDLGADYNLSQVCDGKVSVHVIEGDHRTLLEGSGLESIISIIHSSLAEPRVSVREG

In the case of `O=P(OCC(Br)CBr)(OCC(Br)CBr)OCC(Br)CBr` (stereo not drawn), the outcome [1] is reported as “inactive”, the outcome [2] is reported as “inactive” and the AC50 [3] is reported as 11.4 µM (active). The outcome [4] was “inactive”, the AC50 [5] was 73.9 µM (active) and the outcome [6] was “inactive”.
In the case of `CCCCC(CC)COP(=O)(Oc1ccccc1)Oc1ccccc1` (stereo not drawn), the outcome [1] is reported as “inactive”, the outcome [2] is reported as “inactive” and the AC50 [3] is reported as 2.85 µM (active). For the same compound, the outcome [4] was “inactive”, the AC50 [5] was 82.1 µM (active) and the outcome [6] was “inactive”.
With `c1nc[nH]n1` the outcome [1] was “inactive”, the outcome [2] was “inactive” and the outcome [3] was “inactive”. The outcome [5] was “inactive”, the outcome [6] was “inactive” and the outcome [7] was “inactive”. For the same compound, the outcome [8] was “inactive” and the AC50 [9] was 0.0353 µM (active).
With `O=S1(=O)OCC2C(CO1)C1(Cl)C(Cl)=C(Cl)C2(Cl)C1(Cl)Cl` (stereo not drawn) the outcome [1] was “inactive”, the outcome [2] was “inactive” and the AC50 [3] was 49.3 µM (active). For the same compound, the outcome [4] was “inactive”, the outcome [10] was “inactive” and the outcome [6] was “inactive”. The AC50 [11] was 7.28 µM (active), the AC50 [12] was 2.84 µM (active) and the AC50 [13] was 10 µM (active). The outcome [14] was “inactive”, the AC50 [15] was 9.67 µM (active) and the AC50 [16] was 7.77 µM (active). For the same compound, the outcome [17] was “inactive”, the outcome [18] was “inactive” and the AC50 [19] was 1.03 µM (active).
In the case of `CCCCc1ccc(O)cc1`, the outcome [1] is reported as “inactive”, the outcome [2] is reported as “inactive” and the outcome [3] is reported as “inactive”. For the same compound, the outcome [4] was “inactive”, the outcome [5] was “inactive” and the outcome [6] was “inactive”. For the same compound, the outcome [11] was “inactive”, the outcome [12] was “inactive” and the outcome [13] was “inactive”. The AC50 [14] was 28.3 µM (active), the AC50 [15] was 28.4 µM (active) and the outcome [16] was “inactive”. The outcome [17] was “inactive”, the AC50 [18] was 32.2 µM (active) and the outcome [19] was “inactive”.
In the case of `CCN(CC)c1ccccc1`, the outcome [1] is reported as “inactive”, the outcome [2] is reported as “inactive” and the outcome [4] is reported as “inactive”. For the same compound, the outcome [5] was “inactive”, the outcome [10] was “inactive” and the outcome [6] was “inactive”. For the same compound, the outcome [7] was “inactive”, the outcome [8] was “inactive” and the outcome [9] was “inactive”.
In the case of `O=S(=O)(c1ccc(O)cc1)c1ccc(O)cc1`, the AC50 [1] is reported as 12.6 µM (active), the AC50 [2] is reported as 51.9 µM (active) and the outcome [3] is reported as “inactive”. The outcome [10] was “inactive”, the outcome [6] was “inactive” and the AC50 [11] was 19.1 µM (active). For the same compound, the outcome [12] was “inactive”, the AC50 [13] was 0.82 µM (active) and the outcome [14] was “inactive”. The AC50 [15] was 28.4 µM (active), the AC50 [16] was 3.31 µM (active) and the AC50 [17] was 18.3 µM (active). For the same compound, the outcome [18] was “inactive” and the AC50 [19] was 1.32 µM (active).
For `CCCN(CCC)c1c([N+](=O)[O-])cc(C(C)C)cc1[N+](=O)[O-]`, the AC50 [1] was 12.2 µM (active), the outcome [2] was “inactive” and the AC50 [4] was 75.7 µM (active). For the same compound, the outcome [4] was “inactive”, the AC50 [5] was 80.9 µM (active) and the outcome [5] was “inactive”. The outcome [6] was “inactive”, the AC50 [7] was 12.7 µM (active) and the outcome [8] was “inactive”. For the same compound, the outcome [9] was “inactive”.
